# RE007 growth inh = less growth of the S. pombe RE007 Vpr strain. S. pombe RE007 Vpr strain, BacTiter-Glo ATP luminescence, 24 h. Potency, µM (doses to about 92.2 µM), most hits filed as inhibitors. actives 0.21% (n = 360,000); active = well fitted falling curve with a large enough effect; inconclusive = small, poorly fitted or top-dose-only effect; inactive = no such curve, though single readings can be large or run the other way; also: nearly all actives have a fitted effect of over 50% in size
#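 Fission yeast strain RE007, carrying one chromosomally integrated HIV-1 vpr copy, was seeded at OD 0.01 in PMG+AL medium with 23 nL pinned compound. After 24 h at 30 °C and 99% humidity, viability was read by BacTiter-Glo luminescence.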
# LmPK inhibitor = inhibitors of Leishmania mexicana pyruvate kinase | Q27686 | purified LmPK, Kinase-Glo ATP luminescence, 1 h | Potency, µM (titrated, usually from 57.5 µM), usual class: inhibitors | actives 0.37% (n = 290,000) | AID 1721
# Target sequence (Q27686 whole entry, looked up): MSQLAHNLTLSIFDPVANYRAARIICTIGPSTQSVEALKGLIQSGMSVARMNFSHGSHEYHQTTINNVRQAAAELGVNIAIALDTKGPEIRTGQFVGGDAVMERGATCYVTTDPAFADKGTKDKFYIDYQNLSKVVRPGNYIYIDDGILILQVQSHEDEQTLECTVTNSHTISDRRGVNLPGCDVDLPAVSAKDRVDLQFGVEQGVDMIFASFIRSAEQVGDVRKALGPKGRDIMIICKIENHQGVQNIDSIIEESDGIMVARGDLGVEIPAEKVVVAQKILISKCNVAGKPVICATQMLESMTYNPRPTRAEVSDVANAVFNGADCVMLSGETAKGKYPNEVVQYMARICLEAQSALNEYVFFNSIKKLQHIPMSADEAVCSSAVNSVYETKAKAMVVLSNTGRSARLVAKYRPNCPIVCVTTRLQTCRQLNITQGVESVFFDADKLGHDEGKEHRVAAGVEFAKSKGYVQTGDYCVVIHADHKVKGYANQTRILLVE
#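 Screened at intermediate enzyme activity to detect both inhibitors and activators: LmPK at 0.1 nM, with a 0.5 nM enzyme column as activation reference. PEP 0.5 mM, ADP 0.1 mM; ATP detected by luminescence after 1 h.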
# Shiga inhibitor = Shiga toxin inhibition; Vero cells, Shiga toxin protein synthesis inhibition reporter; inhibition, % at 38.7 µM; actives 9.2% (n = 290,000); in the data active = inhibition mostly above about 28%, no sharp cut-off; inactive = mostly below about 43%
# Tb PYK inh = blocks Trypanosoma brucei pyruvate kinase; Potency, µM (highest dose often 76.8 µM), most hits filed as inhibitors; actives 0.12% (n = 410,000); TbPYK enzyme, Kinase-Glo Plus ATP luminescence, 45 min; also: nearly all actives have a fitted effect of over 50% in size
#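 Luminescent Kinase-Glo Plus end-point after 45 min room-temperature reaction of T. brucei pyruvate kinase started with 130 uM ADP (final). Buffer TEA 50 mM pH 7.2 with KCl, MgCl2, BSA, Tween-20; titration-based qHTS with fitted concentration-effect curves.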
# FBPA Giardia inh = Giardia lamblia aldolase inhibition; A8B2U2; purified Giardia FBPA; Potency, µM (series often up to 59.6 µM), actives largely listed as inhibitors; actives 0.71% (n = 290,000); also: nearly all actives have a fitted effect of over 55% in size
#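 Giardia FBPA (40 nM reagent) was preincubated 10 min at RT with compound (up to 57.5 uM final), then substrate plus GAPDH/TPI/NAD/arsenate coupling system with diaphorase/resazurin was added; resorufin fluorescence (525/598 nm) was read after 20 min.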
# CHX counter = counter-screen for Shiga toxin inhibitors: cycloheximide protein synthesis inhibition. AID 2314. cell reporter, cycloheximide protein synthesis inhibition counterscreen. actives 12% (n = 300,000). max response, %; in the data active = max response mostly above about 13%, no sharp cut-off; inactive = mostly below about 14%; also: read at 38.3 µM for the half of the compounds with a filed dose
# Hits are given with their value; . = inactive; ? = inconclusive; / = no result shown; + = active, no number; [ ] = remark or other dose. This excerpt belongs to a sample that is enriched for hits. Unless noted, calls follow the shape of the dose curve; as a rule, active = well fitted curve in the direction sought with a large enough effect; inconclusive = small, poorly fitted or top-dose-only effect, or another doubt; inactive = no such curve, though single readings can be large; an effect the other way counts as inactive or inconclusive.
SMILES,RE007 growth inh,LmPK inhibitor,Shiga inhibitor,Tb PYK inh,FBPA Giardia inh,CHX counter
CN(Cc1nc(-c2ccccn2)no1)S(=O)(=O)c1ccccc1,.,.,61,.,.,24
COc1ccc(OC)c(-c2csc(NC(=O)Cc3ccccc3OC)n2)c1,.,.,.,.,.,.
Cc1cc(Cl)ccc1Oc1ncc(-c2ccc(Cl)cc2)cn1,.,.,.,.,.,.
Clc1ccccc1-c1cc(NCc2cccnc2)ncn1,/,/,/,/,.,/
Cc1ccc(C)c(Nc2nc(-c3cccnc3)cs2)c1,.,.,111,.,.,24
CC(=O)CCc1c(C)[nH]c2ccccc2c1=O,.,.,.,.,.,.
FC(F)Oc1ccc(NC(=S)NCc2ccccc2)cc1,.,.,36.8,.,.,11.3
O=C(NNc1ncnc2ccccc12)c1cccc(Cl)c1,.,.,52,.,.,31
Cn1c(SCC(=O)NC2CCCC2)nnc1-c1ccncc1,.,.,.,.,.,.
CSc1ccccc1OCc1cc(C(=O)NC2CCOC2)no1 (configuration not stated),.,.,49,.,.,49
O=C(Nc1cccc(F)c1)N1CC[C@@]2(CCCN(C(=O)c3ccco3)C2)C1,/,/,/,.,.,/
Cc1ccc(NC(=O)c2ccc(C)c(S(=O)(=O)N3CCCCCC3)c2)cc1,/,/,/,.,/,/
O=[N+]([O-])c1ccc(N=Nc2ncc[nH]2)cc1,.,.,.,.,?,16
CCCS(=O)(=O)NC(=O)C1(C)CCN(C(=O)Cc2cccc3ccccc23)C1 (configuration not stated),.,/,/,.,/,/
COc1ccccc1NC(=O)COc1ccc(/C=N/NC(=O)c2cccnc2)cc1,.,.,.,.,/,.
CN(C(=O)CSc1nc2ccc(Cl)cc2[nH]1)C1CCS(=O)(=O)C1 (configuration not stated),.,/,/,.,/,/
Cc1ccc2c(c1)sc(-c1ccc(N(C)C)cc1)[n+]2C,/,.,+,.,.,77
COc1ccc(N=NC2=C(O)CC(C)(C)CC2=O)c(OC)c1,.,.,53,.,.,.
Nc1nc(-c2ccccn2)nc(N)c1Cc1ccccc1F,.,.,78,.,.,38
Cc1cccc(O)c1C,.,/,/,.,/,/
COc1ccc(NC(C)=O)cc1S(=O)(=O)Nc1ccc(OCc2ccccc2)cc1,.,.,.,.,/,.
O=C(OCC(=O)N1CCOCC1)c1ccc(O)cc1,.,.,.,.,/,.
CCOc1ccc(NS(=O)(=O)c2cc(NC(=O)c3ccc(C)cc3)ccc2Cl)cc1,.,.,.,.,.,17.0
CN(C)S(=O)(=O)Oc1cccc(C(=O)Nc2ccccc2Cl)c1,.,.,92.9,.,.,40.6
COc1cccc(OCC(=O)N2CCCc3ccccc32)c1,.,.,.,.,.,37
SMILES,RE007 growth inh,LmPK inhibitor,Shiga inhibitor,Tb PYK inh,FBPA Giardia inh,CHX counter
COc1ccc(Nc2nc(N)nc(CCl)n2)cc1,.,.,78,.,.,67
Cc1ccc(C)c(NC(=O)N2CCCCCC2)c1,.,.,.,.,.,.
CCOC(=O)Cc1csc(NC(=O)C(C)(C)CC)n1,.,.,51,.,.,31
Cc1cccc(-n2nc([N+](=O)[O-])c(=NC3CCN(Cc4ccccc4)CC3)n2O)c1,.,.,.,.,.,.
CC1CCN(c2ncnc3c2cnn3-c2ccccc2)CC1,.,.,75.3,.,.,42.4
Cc1noc(/C=C/c2ccccc2F)c1S(=O)(=O)N1CCC(C(=O)Nc2ccc(C#N)cc2)CC1,/,/,/,.,/,/
O=S(=O)(Nc1cc(Sc2ncn[nH]2)c(O)c2ccccc12)c1ccccc1,?,14µM,.,?,2µM,.
Cc1c(C(=O)Nc2cccc(-c3nc4ccccc4s3)c2)oc2ccc(F)cc12,/,/,/,.,/,/
CC(C)(C)c1ccc(NC(=O)COC(=O)c2ccc([N+](=O)[O-])s2)cc1,/,.,.,.,.,14
CCOC(=O)C1CCN(C(=O)COC(=O)c2cccc(NS(=O)(=O)c3ccccc3)c2)CC1,.,/,/,.,/,/
Cc1ccc(N=Cc2cc(Br)cc(Cl)c2O)cc1,?,.,.,.,.,.
COc1ccc(Nc2nc3ccc(OC)cc3s2)cc1,.,.,82,.,.,44
CN(C(=O)CCc1nc(-c2ccccc2F)no1)c1ccccc1,.,.,98.3,.,.,41.4
CCCc1nn2c(=O)cc(COC(=O)c3ccccc3NC(=O)COc3ccccc3F)nc2s1,/,/,/,.,/,/
CCC(Oc1ccccc1)C(=O)Nc1ccc(S(=O)(=O)Nc2cc(C)on2)cc1 (configuration not stated),.,.,.,.,.,.
O=C1CCOc2cc(OCc3ccccc3)ccc21,.,?,50,.,.,33
Nn1c(SCC(=O)Nc2ccc(F)cc2F)nnc1-c1cccnc1,.,.,.,.,.,25
O=[N+]([O-])c1ccc(S(=O)(=O)N/N=C/c2ccco2)cc1,.,.,.,.,.,.
CC(=O)N/N=C(\C)c1ccc2c(c1)OCCO2,.,.,.,.,.,.
C=CCn1c(=S)sc2c(=O)[nH]cnc21,.,.,.,.,.,.
Cc1ccc(-n2ncc3c(N4CCN(Cc5ccccc5)CC4)ncnc32)cc1,/,/,/,.,/,/
COc1ccc(C(=O)NC(=S)NCCO)cc1Br,.,.,.,.,.,16
COc1ccc(Br)cc1S(=O)(=O)Nc1cc(-c2cn3ccccc3n2)ccc1C,/,/,/,.,/,/
Cn1ncc2c(N3CCN(c4ccccc4F)CC3)ncnc21,.,.,.,.,.,13.1
COc1ccc2nc(NC(=O)CSc3n[nH]c(N)n3)sc2c1,.,/,/,.,/,/
O=c1cc(-c2ccc([N+](=O)[O-])cc2)nc2cc(-c3ccc(Cl)cc3)[nH]n12,/,.,.,/,.,.
CCOC(=O)CNc1nc(C#N)nc(N2CCOCC2)n1,.,.,.,.,.,.
COc1ccc(NC(=O)Nc2cccc(OCc3cc(=O)n4cccc(C)c4n3)c2)c(OC)c1,/,/,/,.,/,/
O=C(CN1CCN(S(=O)(=O)c2ccc(Br)cc2)CC1)Nc1ccc(F)cc1F,.,.,.,.,/,13

# Bioassay records as filed in PubChem.
